Test [1] can be described thus: Viability qHTS for spleen associated tyrosine kinase inhibitor (SYKi) naive MV4-11 cells (AID 1963823). Further: nearly all actives have a fitted effect of over 40% in size. In outline:
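In this viability screen, compounds acted on SYK inhibitor naive MV4-11 cells for three days (72 hr, 37 C). Remaining viable cells were measured by CellTiter-Glo luminescence following a 10 min room-temperature development.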
For orientation: In qHTS, concentration-response curves come from the screen itself.

A short description of test [2]: Viability qHTS for spleen associated tyrosine kinase inhibitor (SYKi) drug resistant MV4-11 cells (AID 1963824). Further: nearly all actives have a fitted effect of over 35% in size. In outline:
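CellTiter-Glo luminescence, read 10 min after reagent addition, reports viability after a 72 hr compound exposure. Cells are an MV4-11 line made resistant to SYK inhibition, seeded at 500 per well onto compound-containing plates.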

Results filed as inconclusive are left out. Values without a mark were called inactive. Activity calls are given as the source filed them. The call rests on the fitted dose curve; in most records, active means well fitted cell-killing curve with a large enough effect; inconclusive means small, poorly fitted or top-dose-only effect, or effect the other way; inactive means no such curve, though single readings can be large or run the other way.
Potency means the concentration at half of the fitted maximal effect.

As for `CC[C@H](/C=C/[C@@H](C)[C@H]1CC[C@H]2[C@@H]3CC=C4C[C@@H](O)CC[C@]4(C)[C@H]3CC[C@]12C)C(C)C`, the viability (% of control) in test [1] was 82.1% [at 4.97 µM]. In test [2], the viability, % of control is 108% [at 4.97 µM].
As for `CCC(NC(=O)CC(NC(=O)C(CO)NC(=O)C(CC)NC(=O)c1ccc[nH]1)c1ccccc1)C(=O)O` (stereo not given), the Potency entry in test [1] and in test [2] was “inactive” in each case.
Turning to `COc1ccc(CCC(=O)c2c(O)cc(O[C@@H]3O[C@H](CO)[C@@H](O)[C@H](O)[C@H]3O[C@@H]3O[C@@H](C)[C@H](O)[C@@H](O)[C@H]3O)cc2O)cc1O`, the Potency entry in test [1] and in test [2] was “inactive” in each case.
For the compound `CC(C)c1ccc(NC(=O)c2cccs2)c(-c2nc3ccccc3[nH]c2=O)c1`, the Potency in test [1] is 8.2 µM (active); in test [2] it was 11.6 µM (active).
With `C/C(=C\CO)CC/C=C(\C)C(=O)O[C@@H]1O[C@H](CO)[C@@H](O)[C@H](O)[C@H]1O`, the Potency entry in test [1] and in test [2] was “inactive” in each case.
Take `C=CC(C)(O)CC/C=C(\C)COC1O[C@H](CO)[C@@H](O)[C@H](O)[C@H]1O` (stereo not given in full): the Potency result in test [1] and in test [2] was “inactive” each time.
As to `O=Nc1c2[nH]c3ccccc3nc-2c2ccccc12`, the Potency in test [1] was 5.8 µM (active); in test [2] it was 10.3 µM (active).
The matching figures for `O=C(Nc1cccc(Nc2cc(Nc3cccc(C(F)(F)F)c3)ncn2)c1)C1CC1`: 0.164 µM (active) and 0.259 µM (active).
The matching figures for `CCN(CC)CCOc1ccc2c(c1)C(=O)c1cc(OCCN(CC)CC)ccc1-2`: 13.3 µM (active) and 9.44 µM (active).
Take `CC1CCC2(C(=O)O)CCC3(C)C(=CCC4C5(C)CCC(O)C(C)(C(=O)O)C5CCC43C)C2C1(C)O` (stereo not given): the Potency entry in test [1] and in test [2] was “inactive” throughout.

The values above are taken from PubChem BioAssay (NCATS).
